Experimental findings from PubChem BioAssay (Tox21) are described below.

Results filed as inconclusive are left out. Entries that show only a call come without a potency. Where a structure was tested more than once in an assay, its records may differ in their call. Activity calls are given as the source filed them. Unless noted, calls follow the shape of the dose curve; as a rule, active = well fitted curve in the direction sought with a large enough effect in the repeat runs; inconclusive = weak or mixed curves; inactive = no such curve, though single readings can be large; an effect the other way counts as inactive or inconclusive.

Aromatase (Homo sapiens), sequence (P11511 whole entry, looked up): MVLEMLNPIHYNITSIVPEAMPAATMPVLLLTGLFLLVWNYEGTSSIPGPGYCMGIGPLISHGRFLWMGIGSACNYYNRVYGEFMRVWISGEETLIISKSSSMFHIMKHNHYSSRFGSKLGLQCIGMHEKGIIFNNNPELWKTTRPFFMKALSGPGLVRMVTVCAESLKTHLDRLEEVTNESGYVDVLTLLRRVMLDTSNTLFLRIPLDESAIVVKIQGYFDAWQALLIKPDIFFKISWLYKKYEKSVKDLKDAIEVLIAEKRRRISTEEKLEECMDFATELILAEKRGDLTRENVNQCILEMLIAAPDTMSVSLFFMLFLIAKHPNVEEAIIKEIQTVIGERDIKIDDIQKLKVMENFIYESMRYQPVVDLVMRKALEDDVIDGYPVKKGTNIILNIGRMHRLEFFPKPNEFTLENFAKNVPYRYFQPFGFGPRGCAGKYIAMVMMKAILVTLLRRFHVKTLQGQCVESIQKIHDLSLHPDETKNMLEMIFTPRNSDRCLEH

System in one experiment: not listed separately
The experiment in a line: qHTS assay to identify small molecule antagonists of the estrogen receptor alpha (ER-alpha) signaling pathway using the BG1 cell line (AID 743080; calls by dose curve;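 also: BG1 cells stimulated with 17beta-estradiol alongside compound; nearly all actives have a fitted effect of over 25% in size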; also: potency is read from the fitted curve at half-maximal effect). As to conditions: BG1Luc4E2 ERE-luciferase antagonist mode, luminescence; series mostly up to 70.3 µM; activity change, negative = inhibition: at the top concentration. A digest of the protocol: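 Luciferase inhibition measured with ONE-Glo after 30 min at RT in BG1Luc4E2 cells given test compounds and 17beta-estradiol for 21.5 h at 37 C; CellTiter-Fluor viability read in the same wells beforehand.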
(In general: Quantitative high-throughput screening tests each substance at several concentrations.)
Turning to `CCCCCCCC/C=C\CCCCCCCC(=O)O`, the Potency result is “inactive”.
For the compound `CN(C)C`, the Potency result is “inactive”.
On to `CCC(Cc1c(I)cc(I)c(N)c1I)C(=O)O` (configuration not stated), for which the Potency result was “inactive”.
Take `Cc1ccc([N+](=O)[O-])c(C)c1`: the Potency result was “inactive”.
Still for that read-out and setting: under `O=C1CCc2ccccc2O1` stands “inactive”; under `[Na+]`, “inactive”; under `C1COCCN1`, “inactive”.
In the case of `Nc1cc(Cl)c(N)c(Cl)c1`, the Potency is 34.1 µM (active) and inactive.
Still for that read-out and setting: under `CC(C)(C)c1cccc(C(C)(C)C)c1O` stands “inactive”.
As for `C=CCNCC=C`, the Potency entry was “inactive”.
Regarding `FC(F)(F)C(Cl)Br` (configuration not stated), the Potency result was “inactive”.
Turning to `CCCCCC1C(=O)CCC1CC(=O)OC` (configuration not stated), the Potency result was “inactive”.
For the compound `NCCOCCO`, the Potency entry is “inactive”.
Same read-out and setting: under `CNC[C@H](O)c1ccc(O)c(O)c1` stands “inactive”.
As for `NCCS(=O)(=O)O`, the Potency result is “inactive”.
Regarding `Cc1ccc(S(=O)(=O)O)cc1C`, the Potency entry was “inactive”.
Same read-out and setting: with `CC1(C)C(C=C(Cl)Cl)C1C(=O)OCc1cccc(Oc2ccccc2)c1` (configuration not stated) the entry was “inactive”.
Take `Cc1ccc(N)c([N+](=O)[O-])c1`: the Potency entry was “inactive”.
Still for that read-out and setting: under `O=C(O)c1cc(=O)[nH]c(=O)[nH]1` stands “inactive”.

System in another experiment: not listed separately
The experiment in a line: qHTS assay to identify small molecule antagonists of the estrogen receptor alpha (ER-alpha) signaling pathway using the BG1 cell line - cell viability counter screen (AID 743081).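 Also: compound given together with 17beta-estradiol as the ER stimulus; nearly all actives have a fitted effect of over 45% in size.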 The settings on record: BG1Luc4E2 viability, CellTiter-Fluor, 22 h; series mostly up to 70.3 µM; activity change, negative = cytotoxicity: at the top concentration.
For the compound `O=S1(=O)CCCO1`, the Potency result was “inactive”.
In the case of `CCOC(=O)C(C)Oc1ccc(Oc2cnc3cc(Cl)ccc3n2)cc1` (configuration not stated), the Potency result was “inactive”.
On the same count and under the same terms, with `COC(=O)CC(=O)OC` the entry was “inactive”; with `C=C[Si](OCCOC)(OCCOC)OCCOC`, “inactive”; with `CN(C)/N=N/c1nc[nH]c1C(N)=O`, “inactive”.
Same read-out and setting: with `c1ccc2c(c1)[nH]c1ccccc12` the entry was “inactive”.
Consider `CCCCCCC(C)O` (configuration not stated), for which the Potency entry is “inactive”.
In the case of `CCC/C=C/C=O`, the Potency entry was “inactive”.
Same read-out and setting: with `CCCCCCCCCCCCO` the entry was “inactive”.
The same measure, in the same setting: under `CC(C)[N+](C)(CCOC(=O)C1c2ccccc2Oc2ccccc21)C(C)C` stands “inactive”; under `C/C=C/C(=O)N(CC)c1ccccc1C`, “inactive”; under `COC(=O)c1ccc(C)cc1`, “inactive”.
Still for that read-out and setting: with `CCc1cccc2c3c([nH]c12)C(CC)(CC(=O)O)OCC3` (configuration not stated) the entry was “inactive”; with `CCCCCCCCCCCCCO`, “inactive”.
As to `CC(C)=CCO`, the Potency entry was “inactive”.
In the case of `CC(=O)Oc1c(C)c(C)c2c(c1C)CC[C@@](C)(CCC[C@H](C)CCC[C@H](C)CCCC(C)C)O2`, the Potency entry is “inactive”.
On to `Cc1ccc(C(C)(C)C)cc1`, for which the Potency entry was “inactive”.
With `CCO[Si](CCCNC(N)=O)(OCC)OCC`, the Potency result is “inactive”.
The same measure, in the same setting: under `OC[C@H]1O[C@@H]2O[C@H]3[C@H](O)[C@@H](O)[C@@H](O[C@H]4[C@H](O)[C@@H](O)[C@@H](O[C@H]5[C@H](O)[C@@H](O)[C@@H](O[C@H]6[C@H](O)[C@@H](O)[C@@H](O[C@H]7[C@H](O)[C@@H](O)[C@@H](O[C@H]1[C@H](O)[C@H]2O)O[C@@H]7CO)O[C@@H]6CO)O[C@@H]5CO)O[C@@H]4CO)O[C@@H]3CO` stands “inactive”; under `CC1(C)O[C@@H]2C[C@H]3[C@@H]4C[C@H](F)C5=CC(=O)C=C[C@]5(C)[C@@]4(F)[C@@H](O)C[C@]3(C)[C@]2(C(=O)CO)O1`, “inactive”; under `CCCCCCCC/C=C\CCCCCCCC(=O)O`, “inactive”.
Still for that read-out and setting: under `CN(C)C` stands “inactive”.
Consider `CCC(Cc1c(I)cc(I)c(N)c1I)C(=O)O` (configuration not stated), for which the “activity change, negative = cytotoxicity” value is 13.7% (inactive).
Take `Cc1ccc([N+](=O)[O-])c(C)c1`: the Potency result is “inactive”.
Turning to `O=C1CCc2ccccc2O1`, the Potency entry was “inactive”.
The same measure, in the same setting: with `[Na+]` the entry was “inactive”.
Still for that read-out and setting: with `C1COCCN1` the entry was “inactive”; with `Nc1cc(Cl)c(N)c(Cl)c1`, “inactive”.
In the case of `CC(C)(C)c1cccc(C(C)(C)C)c1O`, the Potency entry is “inactive”.
Turning to `C=CCNCC=C`, the Potency result was “inactive”.
For `FC(F)(F)C(Cl)Br` (configuration not stated), the Potency entry is “inactive”.
Regarding `CCCCCC1C(=O)CCC1CC(=O)OC` (configuration not stated), the Potency entry was “inactive”.
On the same count and under the same terms, under `NCCOCCO` stands “inactive”; under `CNC[C@H](O)c1ccc(O)c(O)c1`, “inactive”.
Take `NCCS(=O)(=O)O`: the “activity change, negative = cytotoxicity” value is 21.6% (inactive).
Regarding `Cc1ccc(S(=O)(=O)O)cc1C`, the Potency result is “inactive”.
In the case of `CC1(C)C(C=C(Cl)Cl)C1C(=O)OCc1cccc(Oc2ccccc2)c1` (configuration not stated), the Potency entry was “inactive”.
Same read-out and setting: with `Cc1ccc(N)c([N+](=O)[O-])c1` the entry was “inactive”.
On to `O=C(O)c1cc(=O)[nH]c(=O)[nH]1`, for which the Potency result is “inactive”.

A further experiment has as its target Aromatase (Homo sapiens) (UniProt P11511). The experiment in a line: qHTS assay to identify aromatase inhibitors (AID 743083). Also: nearly all actives have a fitted effect of over 55% in size. The settings on record: MCF-7 aro ERE, testosterone-driven ERE luciferase, 24 h; series mostly up to 70.3 µM; activity, negative = inhibition: at the top concentration.
As to `O=S1(=O)CCCO1`, the Potency entry was “inactive”.
Same read-out and setting: with `CCOC(=O)C(C)Oc1ccc(Oc2cnc3cc(Cl)ccc3n2)cc1` (configuration not stated) the entry was “inactive”; with `COC(=O)CC(=O)OC`, “inactive”; with `C=C[Si](OCCOC)(OCCOC)OCCOC`, “inactive”.
In the case of `CN(C)/N=N/c1nc[nH]c1C(N)=O`, the Potency entry was “inactive”.
Regarding `c1ccc2c(c1)[nH]c1ccccc12`, the “activity, negative = inhibition” value is 13.5% (inactive).
Still for that read-out and setting: with `CCCCCCC(C)O` (configuration not stated) the figure was -0.348% (inactive).
Regarding `CCC/C=C/C=O`, the Potency result was “inactive”.
Same read-out and setting: with `CCCCCCCCCCCCO` the entry was “inactive”; with `CC(C)[N+](C)(CCOC(=O)C1c2ccccc2Oc2ccccc21)C(C)C`, “inactive”.
As to `C/C=C/C(=O)N(CC)c1ccccc1C`, the Potency entry is “inactive”.
Turning to `COC(=O)c1ccc(C)cc1`, the Potency entry was “inactive”.
Consider `CCc1cccc2c3c([nH]c12)C(CC)(CC(=O)O)OCC3` (configuration not stated), for which the Potency entry was “inactive”.
On the same count and under the same terms, with `CCCCCCCCCCCCCO` the entry was “inactive”; with `CC(C)=CCO`, “inactive”.
The same measure, in the same setting: with `CC(=O)Oc1c(C)c(C)c2c(c1C)CC[C@@](C)(CCC[C@H](C)CCC[C@H](C)CCCC(C)C)O2` the entry was “inactive”; with `Cc1ccc(C(C)(C)C)cc1`, “inactive”.
Same read-out and setting: under `CCO[Si](CCCNC(N)=O)(OCC)OCC` stands “inactive”; under `OC[C@H]1O[C@@H]2O[C@H]3[C@H](O)[C@@H](O)[C@@H](O[C@H]4[C@H](O)[C@@H](O)[C@@H](O[C@H]5[C@H](O)[C@@H](O)[C@@H](O[C@H]6[C@H](O)[C@@H](O)[C@@H](O[C@H]7[C@H](O)[C@@H](O)[C@@H](O[C@H]1[C@H](O)[C@H]2O)O[C@@H]7CO)O[C@@H]6CO)O[C@@H]5CO)O[C@@H]4CO)O[C@@H]3CO`, “inactive”.
With `CC1(C)O[C@@H]2C[C@H]3[C@@H]4C[C@H](F)C5=CC(=O)C=C[C@]5(C)[C@@]4(F)[C@@H](O)C[C@]3(C)[C@]2(C(=O)CO)O1`, the Potency result was “inactive”.
On the same count and under the same terms, with `CCCCCCCC/C=C\CCCCCCCC(=O)O` the entry was “inactive”.
The same measure, in the same setting: with `CN(C)C` the entry was “inactive”.
`CCC(Cc1c(I)cc(I)c(N)c1I)C(=O)O` (configuration not stated): the Potency result was “inactive”.
Turning to `Cc1ccc([N+](=O)[O-])c(C)c1`, the “activity, negative = inhibition” value is 8.6% (inactive).
`O=C1CCc2ccccc2O1`: the Potency entry was “inactive”.
Still for that read-out and setting: under `[Na+]` stands “inactive”; under `C1COCCN1`, “inactive”.
For the compound `Nc1cc(Cl)c(N)c(Cl)c1`, the “activity, negative = inhibition” value is 1.44% (inactive).
For the compound `CC(C)(C)c1cccc(C(C)(C)C)c1O`, the Potency result is “inactive”.
For the compound `C=CCNCC=C`, the Potency entry is “inactive”.
For the compound `FC(F)(F)C(Cl)Br` (configuration not stated), the Potency result is “inactive”.
The same measure, in the same setting: under `CCCCCC1C(=O)CCC1CC(=O)OC` (configuration not stated) stands “inactive”; under `NCCOCCO`, “inactive”.
As to `CNC[C@H](O)c1ccc(O)c(O)c1`, the Potency result is “inactive”.
As for `NCCS(=O)(=O)O`, the Potency entry was “inactive”.
Regarding `Cc1ccc(S(=O)(=O)O)cc1C`, the Potency entry was “inactive”.
Same read-out and setting: with `CC1(C)C(C=C(Cl)Cl)C1C(=O)OCc1cccc(Oc2ccccc2)c1` (configuration not stated) the entry was “inactive”.
For `Cc1ccc(N)c([N+](=O)[O-])c1`, the “activity, negative = inhibition” value was 25.9% (inactive).
Turning to `O=C(O)c1cc(=O)[nH]c(=O)[nH]1`, the Potency entry was “inactive”.
